An excerpt weighted towards active compounds, which were near 0.2% of everything screened.
PDI inh – inhibitors of human protein disulfide isomerase. PDI insulin aggregation turbidity, A650, 90 min. inhibition, % at 10 µM. 350,000 tested, 0.052% active;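 active = mean inhibition across replicates of 30% or more, whatever share of single replicates reach that level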
Target sequence (P07237 whole entry, looked up): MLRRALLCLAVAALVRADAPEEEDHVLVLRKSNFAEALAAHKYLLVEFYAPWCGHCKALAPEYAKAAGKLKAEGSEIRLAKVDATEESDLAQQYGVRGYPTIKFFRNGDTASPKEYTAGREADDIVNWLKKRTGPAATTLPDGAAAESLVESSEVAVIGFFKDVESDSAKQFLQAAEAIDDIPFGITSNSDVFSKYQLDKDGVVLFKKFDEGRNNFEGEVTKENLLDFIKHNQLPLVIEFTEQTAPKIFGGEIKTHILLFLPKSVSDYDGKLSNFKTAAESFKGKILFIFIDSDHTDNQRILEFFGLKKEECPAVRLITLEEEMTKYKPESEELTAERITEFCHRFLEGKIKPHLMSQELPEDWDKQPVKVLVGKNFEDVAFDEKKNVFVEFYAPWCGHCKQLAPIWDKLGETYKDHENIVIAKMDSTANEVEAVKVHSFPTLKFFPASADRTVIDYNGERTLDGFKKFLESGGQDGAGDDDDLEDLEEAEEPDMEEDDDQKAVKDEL
CaV13 FRET inh – Disruptors of the CACNA1D IQ motif to Ca2+-dependent inactivation inhibitor domain association, primary screening, Förster resonance energy transfer in intact living …. HEK cells, CFP/YFP FRET ICDI-IQ, plate reader, 10 min; percent FRET-ratio fall versus neutral wells. inhibition, % at 12.3 µM. 340,000 tested, 0.098% active;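 active = mean replicate inhibition of at least 30% and at least 1% of replicates passing that level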
ERp5 inh – blocks human ERp5 reductase activity on insulin; Q15084; ERp5 insulin aggregation, absorbance 650 nm, 90 min; inhibition, % at 9.99 µM; 350,000 tested, 0.05% active;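 active = mean replicate inhibition above about 25%, with every replicate also reaching it, limit read from the data, passing the limit was not always enough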
PvdQ inh – blocks Pseudomonas aeruginosa PvdQ acylase activity; purified PvdQ acylase, fluorescence plate reader; inhibition, % at 10 µM; 340,000 tested, 0.063% active; in the data active = inhibition above about 30%, passing the limit was not always enough
A number is an active result.

How did O=[N+]([O-])c1cccnc1Sc1ccc(Cl)cc1 do in these assays?
PDI inh: inactive; CaV13 FRET inh: inactive; ERp5 inh: inactive; PvdQ inh: 47

What do the screens show for `CCCCN1C=C(C(=O)OC)C(c2ccccc2C(F)(F)F)C(C(=O)OC)=C1`?
PDI inh: inactive; CaV13 FRET inh: inactive; PvdQ inh: inactive

How did O=C(NCCCN1CCCC1)c1ccc(CS(=O)(=O)c2c(Cl)cccc2Cl)o1 do in these assays?
PDI inh: inactive; CaV13 FRET inh: inactive; ERp5 inh: 26; PvdQ inh: inactive

Results for O=S(=O)(NCC1CC1)c1cc(Cl)cc(Cl)c1 ?
PDI inh: inactive; CaV13 FRET inh: inactive; ERp5 inh: inactive; PvdQ inh: inactive

What do the screens show for `O=C(Nc1ccc(F)cc1)N1C[C@H]2[C@@H](c3ccccc31)[C@@H](CO)N2C(=O)Cc1ccccc1`?
ERp5 inh: inactive

Results for COc1cccc(S(=O)(=O)Nc2ccc3c(c2)C(=O)N(C)C[C@@H](OC)[C@H](C)CN(C(=O)Cc2cccnc2)[C@@H](C)CO3)c1 ?
ERp5 inh: inactive

What do the screens show for `COCC(=O)Nc1ccc2c(c1)OC[C@@H](C)N(C(=O)c1ccncc1)C[C@H](C)[C@@H](OC)CN(C)C2=O`?
ERp5 inh: inactive

What do the screens show for `C[C@H]1CN([C@@H](C)CO)C(=O)Cc2cc(NC(=O)Nc3ccc(C(F)(F)F)cc3)ccc2O[C@@H]1CN(C)Cc1ccc(Cl)c(Cl)c1`?
ERp5 inh: inactive

What do the screens show for `CCN(CC)Cc1c(O)c(Cl)cc2c(C)cc(=O)oc12`?
PDI inh: inactive; CaV13 FRET inh: 35; ERp5 inh: inactive; PvdQ inh: inactive

How did Cc1cc(S(=O)(=O)NCC2CC2)c(Cl)cc1Cl do in these assays?
PDI inh: inactive; CaV13 FRET inh: inactive; ERp5 inh: inactive; PvdQ inh: 107

Results for COC1=C(Br)C(=O)c2ncccc2C1=O ?
PDI inh: 47; CaV13 FRET inh: inactive; ERp5 inh: inactive; PvdQ inh: inactive

Results for C=CCc1c(O)c(CC)cc2c(C)cc(=O)oc12 ?
PDI inh: inactive; CaV13 FRET inh: active; ERp5 inh: inactive; PvdQ inh: inactive

How did CCN(CC(=O)Nc1ccc2c(c1)OCCO2)C(=O)CC1CCCC1 do in these assays?
PDI inh: 33; CaV13 FRET inh: inactive; PvdQ inh: inactive

What do the screens show for `CCCCN1C=C(C(=O)OC)C(c2ccccc2Cl)C(C(=O)OC)=C1`?
PDI inh: inactive; CaV13 FRET inh: active; ERp5 inh: inactive; PvdQ inh: inactive

What do the screens show for `COc1cccc(-c2cccc(-c3nc(C(=O)NCc4ccc(Oc5ccccc5)cc4)cc4c3[C@@H](CCO)N(S(=O)C(C)(C)C)C4)c2)c1` (some centres undefined)?
ERp5 inh: inactive

What do the screens show for `Fc1ccc(-c2csc(-c3ccccn3)n2)cc1F`?
PDI inh: inactive; CaV13 FRET inh: inactive; ERp5 inh: inactive; PvdQ inh: 33

What do the screens show for `CNC[C@H]1OCCCC[C@H](C)Oc2ccc(NS(=O)(=O)c3ccc(OC)cc3)cc2C(=O)N([C@H](C)CO)C[C@@H]1C`?
ERp5 inh: inactive

How did Cc1noc(C)c1-c1ccc(C(=O)NCc2cccs2)c2occc12 do in these assays?
PDI inh: inactive; CaV13 FRET inh: inactive; ERp5 inh: inactive

How did CO[C@H]1CC[C@H]2CCN(C)C(=O)C[C@@H](c3ccccc3)CN(C)C(=O)c3cccc(C#N)c3OC[C@H]1O2 do in these assays?
ERp5 inh: inactive

What do the screens show for `Cc1ccc(-c2ccc3c(c2)O[C@@H](CN(C)C)[C@@H](C)CN([C@H](C)CO)S3(=O)=O)cc1`?
ERp5 inh: inactive

How did O=C(N/N=C/c1ccc(N2CCOCC2)cc1)C1CC1 do in these assays?
PDI inh: 38; CaV13 FRET inh: inactive; ERp5 inh: inactive; PvdQ inh: inactive

How did CC(C)NC(=O)Nc1ccc2c(c1)C(=O)N([C@@H](C)CO)C[C@@H](C)[C@@H](CN(C)C)O2 do in these assays?
ERp5 inh: inactive

How did Cc1ccc2nc3c(cc(C(=O)NCC4CCCO4)c(=N)n3CCCOC(C)C)c(=O)n2c1 (centres undefined) do in these assays?
PDI inh: inactive; CaV13 FRET inh: inactive; PvdQ inh: inactive

How did COc1ccc(S(=O)(=O)Cc2ccc(C(=O)N3CCN(Cc4ccccc4)CC3)o2)cc1 do in these assays?
PDI inh: inactive; CaV13 FRET inh: 58; ERp5 inh: inactive; PvdQ inh: inactive

How did Cc1ccccc1-c1ccc(C2[C@@H]3CN(C(=O)Nc4cccc(F)c4)C[C@H]2N3)cc1 (some centres undefined) do in these assays?
ERp5 inh: inactive
